# Compound activity deposited in PubChem by Sanford-Burnham Center for Chemical Genomics.
# HIF-2a inh: blocks HIF-2a reporter activity; 786-0 RCC cells HIF-2a reporter, luciferase luminescence, overnight; AID 624352; 0.72% of 360,000 active; inhibition, % at 18.8 µM;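 active = inhibition of the luminescence signal of 40% or more relative to plate controls, in a single-dose primary screen at 18.75 µM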
# TROY NFkB inh: TROY signaling inhibition. Q293 LMP1-TROYcd NF-kB luciferase reporter, 4 h. inhibition, % at 10 µM. 0.98% of 360,000 active. AID 1347056;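 active = compounds whose plate-normalised and pattern-corrected inhibition of the luciferase reporter signal at the single screening dose is 50% or more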
# TWEAK-Fn14 inh: TWEAK-Fn14 signaling inhibition; TWEAK-stimulated Fn14 reporter cells, luciferase luminescence, 8 h; inhibition, % at 10 µM; 2% of 360,000 active; AID 1159606; in the data active = inhibition above about 50%
# Peg3 prom inh: inhibitors of Peg3 promoter | AID 588405 | inhibition, % at 20 µM | 1.7% of 360,000 active | HeLa PEG-Prom luciferase reporter, luminescence, overnight;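 active = inhibition of at least 50% at 20 µM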
# KKLEB cytotox: CF airway cell cytotoxicity counter-screen. 0.36% of 360,000 active. activity change (cytotoxicity), % at 5 µM. KKLEB CF airway cells viability, ATPlite luminescence, overnight; stronger effect = lower value; cells stimulated with P. aeruginosa culture filtrate;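 active = corrected activity change at or below -50% at 5 µM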
# CF NFkB block: inhibitors of cystic fibrosis induced NF-kB | KKLEB NF-kB-GFP reporter, PAF-induced, GFP fluorescence overnight | inhibition, % at 5 µM | 0.86% of 360,000 active | AID 588850;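 active = at least 50% inhibition at 5 µM, scaled per plate between neutral and stimulator controls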;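 also: PAF is a Pseudomonas aeruginosa culture filtrate used as stimulus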
# Mdm2 MdmX conf: Mdm2/MdmX (human) interaction inhibition, confirmed. shares compounds with HIF-2a inh. SaOS-2 split-luciferase Mdm2/MdmX complementation, luminescence. 99% of 740 active. inhibition, % at 8 µM;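 active = mean inhibition of the luminescence signal across two replicates at or above 26 percent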
# Target sequence (O15151 whole entry, looked up): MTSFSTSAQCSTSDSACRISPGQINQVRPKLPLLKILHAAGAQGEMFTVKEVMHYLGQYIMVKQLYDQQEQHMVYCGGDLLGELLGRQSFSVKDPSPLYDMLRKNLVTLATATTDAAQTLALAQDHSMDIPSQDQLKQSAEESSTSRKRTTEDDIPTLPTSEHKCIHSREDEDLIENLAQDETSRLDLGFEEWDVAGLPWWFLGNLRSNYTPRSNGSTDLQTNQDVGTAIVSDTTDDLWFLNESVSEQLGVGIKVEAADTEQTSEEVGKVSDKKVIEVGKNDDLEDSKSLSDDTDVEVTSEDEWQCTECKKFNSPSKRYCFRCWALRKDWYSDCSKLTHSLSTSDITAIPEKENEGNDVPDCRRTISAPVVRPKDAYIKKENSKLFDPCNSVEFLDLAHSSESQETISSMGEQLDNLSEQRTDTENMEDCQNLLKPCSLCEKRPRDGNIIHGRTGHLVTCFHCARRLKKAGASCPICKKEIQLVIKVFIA
# Target sequence (Q00987 whole entry, looked up): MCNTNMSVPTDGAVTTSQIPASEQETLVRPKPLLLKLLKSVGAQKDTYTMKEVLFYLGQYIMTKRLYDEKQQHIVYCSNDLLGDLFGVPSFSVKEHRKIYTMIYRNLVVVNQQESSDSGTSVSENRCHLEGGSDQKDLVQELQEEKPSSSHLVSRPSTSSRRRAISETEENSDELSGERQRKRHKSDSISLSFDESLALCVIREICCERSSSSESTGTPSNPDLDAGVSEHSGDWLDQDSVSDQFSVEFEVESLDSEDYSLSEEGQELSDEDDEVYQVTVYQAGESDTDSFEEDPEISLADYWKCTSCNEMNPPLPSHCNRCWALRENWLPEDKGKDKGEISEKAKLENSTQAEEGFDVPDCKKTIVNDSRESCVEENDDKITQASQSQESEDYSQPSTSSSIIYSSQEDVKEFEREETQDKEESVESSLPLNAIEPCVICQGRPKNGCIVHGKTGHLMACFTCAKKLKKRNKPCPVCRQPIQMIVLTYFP
# HIF-2a inh conf: confirmation of HIF-2a inhibitors. shares compounds with HIF-2a inh. AID 651580. inhibition, % at 18.8 µM. 56% of 1,800 active. 786-0 RCC cells, HIF-2a luciferase reporter luminescence, overnight;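 active = mean inhibition across four replicates of at least 40 percent at the single tested concentration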
# HIF-1a counter: HIF-1a inhibition counter-screen for HIF-2a hits; inhibition, % at 18.8 µM; 72% of 1,800 active; MiaPaCa-2 HIF-1a luciferase reporter, desferoxamine, overnight; shares compounds with HIF-2a inh; AID 651589;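 active = mean inhibition of the reporter signal across four replicates at the single tested dose of 50% or more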
# Numbers stand for hits; 0 = inactive; - = no result shown. An excerpt weighted towards active compounds, which were near 4% of everything screened.
SMILES,HIF-2a inh,TROY NFkB inh,TWEAK-Fn14 inh,Peg3 prom inh,KKLEB cytotox,CF NFkB block,HIF-2a inh conf,HIF-1a counter,others
CC[C@]1(C(=O)OC)[C@H]2C(=O)N(Cc3ccccc3)C(=O)[C@H]2[C@H]2CN=C(SCc3ccc(C)cc3)N21,0,0,0,0,0,0,-,-,Mdm2 MdmX conf=96.7
O=C(Cn1cnc2ccccc2c1=O)N1CCN(S(=O)(=O)c2ccc(F)cc2)CC1,0,0,0,0,0,0,-,-,
CCOC(=O)Cc1csc(NC(=S)NC(=O)c2ccc([N+](=O)[O-])cc2)n1,63,0,0,0,0,0,71,0,
CCc1ccc(NC(=O)C(C)OC(=O)Cn2[nH]c(=O)c3ccccc3c2=O)cc1 (configuration not stated),0,0,0,0,0,0,-,-,
O=C(Nc1ccc([N+](=O)[O-])cc1)Nc1ccc(OC(F)F)c(Cl)c1,42,61,82,99,-69,64,0,100,
CN(Cc1ccccc1)C(=O)c1ccc(Nc2nc(C(N)COCc3ccccc3)cs2)nc1 (configuration not stated),0,0,0,0,0,0,-,-,
CCC(=O)Nc1cccc(C(=O)/C=C/c2cc(Br)ccc2OC)c1,84,0,94,104,0,0,84,106,Mdm2 MdmX conf=103
CCCCCCSc1ccc([C@H]2N[C@@](C)(C(=O)OC)[C@H]3C(=O)N(C)C(=O)[C@@H]23)cc1,0,0,0,0,0,0,-,-,
O=C1c2ccccc2C(=O)c2c1oc(C(F)(F)F)c2C(=O)c1ccccc1,0,55,74,94,-82,90,-,-,Mdm2 MdmX conf=94
O=C1C=CC(=C(c2ccc(O)cc2)c2ccc(O)cc2)C=C1,85.0,0,0,85.2,0,0,81.3,107.2,
COc1ccc(OCCn2c(=N)n(CCO)c3ccccc32)cc1,0,0,0,0,0,0,-,-,
Cc1ccc(S(=O)(=O)ON2C(=O)c3ccccc3C2=O)c(C)c1,72,0,0,60,0,0,59,0,
O=C(O)CCC(=O)Nc1nnc(C(F)(F)F)s1,0,0,0,0,0,0,-,-,
CCCC(=O)OCCNc1cc(Sc2nc3ccccc3[nH]2)c2nonc2c1[N+](=O)[O-],94,0,0,109,-66,92,69,74,Mdm2 MdmX conf=103
CC(=O)NC(C)(c1ccccc1)c1nc(-c2cccc(F)c2)cs1 (configuration not stated),0,0,0,0,0,0,-,-,
Cn1c(N/N=C/c2cccs2)cc(=O)n(C)c1=O,0,0,0,0,0,0,-,-,
COc1cccc(OCC(=O)Nc2c3c(nn2-c2ccccc2)CS(=O)(=O)C3)c1,0,0,0,0,0,0,-,-,
COC(=O)C[C@H]1CC[C@H](NC(=O)Nc2ccccc2OC)[C@@H](CO)O1,0,-,-,-,-,-,-,-,
COc1ccc(S(=O)(=O)N2CCOCC2)cc1NC(=O)C1CC(=O)N(c2ccc3c(c2)OCCO3)C1 (configuration not stated),0,0,0,0,0,0,-,-,
CCN(CC)C(=O)CSc1ncnc2c1cnn2Cc1ccccc1,0,0,0,0,0,0,-,-,
CC(=O)c1c(C)oc2ccc(N(C(C)=O)S(=O)(=O)c3ccc(Br)cc3)cc12,0,0,0,0,0,0,-,-,
COc1ccc(CCC(=O)Nc2nc3ccccc3[nH]2)cc1OC,0,0,0,0,0,0,-,-,
CSc1ccccc1NC(=O)C1(C)CCN1C(=O)Cc1ccc(-c2ccccc2)cc1 (configuration not stated),0,0,0,0,0,0,-,-,
Cn1c(=O)n(C)c2cc(NC(=O)CCl)ccc21,51.0,0,0,0,0,0,0,80.9,
COc1ccccc1-c1cc(C(F)(F)F)nc(S(=O)(=O)CCCC(=O)N2CCOCC2)n1,83,58,0,103,-79,90,48,104,
SMILES,HIF-2a inh,TROY NFkB inh,TWEAK-Fn14 inh,Peg3 prom inh,KKLEB cytotox,CF NFkB block,HIF-2a inh conf,HIF-1a counter,others
CCOc1ccc(NC(=O)CN(C)C(=O)/C=C/c2ccc(S(=O)(=O)N3CCCCCC3)cc2)cc1OCC,0,0,0,0,0,0,-,-,
COc1ccc(C(=O)N2CCC2(C)C(=O)NC(C)C)cc1 (configuration not stated),0,0,0,0,0,0,-,-,
O=C(COC(=O)c1ccc[nH]c1=O)Nc1ccc(S(=O)(=O)N2CCCC2)cc1,58.5,56.2,0,0,0,0,0,0,
CC(=O)Nc1ccc(NC(=O)C2CC(=O)N(Cc3ccccc3)C2)cc1 (configuration not stated),0,0,0,0,0,0,-,-,
O=C(COc1ccc([N+](=O)[O-])cc1)NCc1cccnc1,0,0,0,0,0,0,-,-,
O=C(NCCc1ccccc1)C1CC(=O)N(c2ccc3c(c2)OCCO3)C1 (configuration not stated),0,0,0,0,0,0,-,-,
CCOc1cc(NC(=O)CCl)c(OCC)cc1NC(=O)CCl,0,0,0,50,0,0,-,-,Mdm2 MdmX conf=103
NC(=S)NN=C1c2ccccc2-c2cc(Br)ccc21,0,0,0,0,0,0,-,-,
Cc1[nH]n(-c2ccccc2)c(=O)c1N=Nc1c(O)cc(S(=O)(=O)N(C)C)c2ccccc12,0,0,88.4,61.7,0,0,-,-,Mdm2 MdmX conf=89.5
O=C(Nc1ccc(-c2nc3ccccc3[nH]2)cc1)C1CCCN(Cc2ccn[nH]2)C1 (configuration not stated),0,0,0,0,0,0,-,-,
OCCCNc1cc(-c2ccnc(Nc3cccc(Cl)c3)n2)ccn1,0,59,97,103,0,86,-,-,Mdm2 MdmX conf=103
COc1cccc(COC(=O)C2CC(=O)N(Cc3ccccc3)C2)c1OC (configuration not stated),0,0,0,0,0,0,-,-,
CC(=O)Nc1ccc(SCC(=O)c2cc(C)n(Cc3cccs3)c2C)cc1,71,0,93,0,-56,0,82,89,
CCOC(=O)N(C)c1c(CC)nc2c(OCc3ccc(Cl)cc3Cl)cccn12,0,0,0,0,0,0,-,-,
Cc1ccc(C(=O)Nc2ccc3ncccc3c2)cc1,42.5,55.6,94.3,0,-63.7,0,50.8,0,
Cc1cc(C(=O)CSc2nnc(-c3ccco3)o2)c(C)n1-c1ccc2c(c1)OCCO2,0,0,0,0,0,0,-,-,
O=C(NCc1cccnc1)/C(=C\c1ccc(-c2ccc(Cl)c(Cl)c2)o1)S(=O)(=O)c1ccccc1,97.1,89.4,105.0,101.7,-98.2,98.6,98.7,106.2,
CNC(=O)NC(=O)C(C)OC(=O)CCCSc1nc2ccccc2s1 (configuration not stated),70.9,0,54.9,0,0,0,83.8,63.3,
Cc1nn(Cc2ccc(Cl)cc2Cl)c(C)c1NC(=O)CCl,0,0,0,0,0,0,-,-,Mdm2 MdmX conf=103
COC(=O)c1ccc(-n2c(C)cc(C(=O)CSc3ccc(NC(C)=O)cc3)c2C)cc1,0,0,0,0,0,0,-,-,
CN(C(=O)/C=C/c1ccc([N+](=O)[O-])s1)c1ccccc1,62.4,0,0,0,0,0,61.2,89.9,
CCC(=O)N1CCN(c2ccc(NC(=O)c3ccc([N+](=O)[O-])o3)cc2Cl)CC1,93.7,0,0,113.7,-58.0,86.2,51.2,90.1,
